Assay outcomes as filed in PubChem.
pPAFAH inh = pPAFAH (human) enzyme inhibition. Q13093. actives 1.5% (n = 330,000). recombinant pPAFAH, FP-rhodamine probe fluorescence polarization. inhibition, % at 3.39 µM;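 active = inhibition above the mean inhibition across the screen plus 3 SD, cut at about 25% in these data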;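 also: inhibitors block binding of the rhodamine activity-based probe so polarization drops; 0% = enzyme with DMSO and 100% = wells lacking pPAFAH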
PME-1 inh = PME-1 (human) inhibition; Q9Y570; recombinant PME-1, FP-Rh probe fluorescence polarization; inhibition, % at 5.9 µM; actives 0.53% (n = 320,000);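 active = inhibition above the campaign mean of all compounds plus 3 SD, cut at about 26% in these data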;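 also: competitive labeling of PME-1 active site by serine hydrolase directed probe; 0% = PME-1 with DMSO and 100% = wells lacking PME-1 enzyme; inhibitors block probe labeling so polarization falls and inhibition rises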
PAD4 FP inh = blocks human protein arginine deiminase 4; recombinant PAD4, RCA probe fluorescence polarization; actives 0.41% (n = 330,000); Q9UM07; inhibition, % at 6.36 µM; AID 485272;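 active = percent inhibition above a cutoff equal to the mean of all tested compounds plus 3 SD, cut at about 15% in these data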;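 also: 0% = PAD4 with RCA probe and DMSO and 100% = probe without PAD4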
Target sequence (Q9UM07 whole entry, looked up): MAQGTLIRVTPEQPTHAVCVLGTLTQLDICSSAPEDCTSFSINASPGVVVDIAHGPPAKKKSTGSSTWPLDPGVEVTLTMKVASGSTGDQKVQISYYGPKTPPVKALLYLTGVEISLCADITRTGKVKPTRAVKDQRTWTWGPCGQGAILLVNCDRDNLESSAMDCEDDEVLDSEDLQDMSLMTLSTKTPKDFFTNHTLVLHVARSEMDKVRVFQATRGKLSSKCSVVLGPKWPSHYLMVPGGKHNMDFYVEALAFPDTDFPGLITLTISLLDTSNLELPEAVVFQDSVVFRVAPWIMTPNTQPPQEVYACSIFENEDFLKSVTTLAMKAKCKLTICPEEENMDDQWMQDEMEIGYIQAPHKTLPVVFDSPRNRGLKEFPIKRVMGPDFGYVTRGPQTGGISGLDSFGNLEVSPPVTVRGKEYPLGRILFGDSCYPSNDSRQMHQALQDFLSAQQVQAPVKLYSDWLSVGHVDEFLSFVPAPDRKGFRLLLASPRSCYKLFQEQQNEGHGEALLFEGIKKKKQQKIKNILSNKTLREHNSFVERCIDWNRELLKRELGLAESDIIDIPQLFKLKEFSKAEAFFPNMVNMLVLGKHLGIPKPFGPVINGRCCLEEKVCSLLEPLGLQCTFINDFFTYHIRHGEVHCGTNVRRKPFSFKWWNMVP
Fam108B inh = counter-screen for RBBP9 inhibitors: inhibitors of mouse Fam108B. recombinant Fam108B, FP-Rh probe fluorescence polarization. inhibition, % at 9.51 µM. actives 0.33% (n = 300,000);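 active = inhibition above the screen mean inhibition plus 3 SD, computed separately per campaign, cut at about 18% in these data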;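 also: inhibitors lower polarization as less probe binds the enzyme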
GSTO1 counter = GSTO1 inhibition, counter-screen for RBBP9 inhibitors; P78417; recombinant GSTO1, activity-based probe fluorescence polarization; inhibition, % at 5.96 µM; actives 1.1% (n = 300,000); AID 1974;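 active = inhibition above the campaign mean inhibition plus 3 SD, cut at about 35% in these data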;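 also: 0% = GSTO1-1 with DMSO and 100% = wells lacking GSTO1-1 enzyme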
GSTO1 confirm = confirmation of human GSTO1 inhibitors; AID 2176; shares compounds with GSTO1 counter; actives 54% (n = 2,400); inhibition, % at 5.96 µM; recombinant GSTO1, probe fluorescence polarization;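 active = inhibition above the primary screen's cutoff, its mean inhibition plus 3 SD, cut at about 35% in these data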;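 also: loss of polarization as inhibitors block binding of rhodamine sulfonate ester activity probe; 0% = GSTO1 with DMSO and 100% = wells lacking GSTO1 enzyme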
GSTO1 ABPP inh = GSTO1 (human) inhibition by gel ABPP. shares compounds with GSTO1 counter. recombinant GSTO1, gel ABPP SE-Rh probe fluorescence. inhibition, % at 1 µM. actives 30% (n = 130). AID 463110;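 active = inhibition of the enzyme GSTO1 above about 75%, limit read from the data; inactive = inhibition below that limit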
The depositor's hits bear a star; · = no result shown. An excerpt weighted towards active compounds, which were near 2.3% of everything screened.

SMILES	pPAFAH inh	PME-1 inh	PAD4 FP inh	Fam108B inh	GSTO1 counter	GSTO1 confirm	others
O=C1OC(c2ccccc2)c2ccccc21 (stereo unspecified)	6	0	-6	4	-5	·
Cc1cc(C)n(/N=C\c2c(O)ccc3ccccc23)c(=O)c1C(N)=O	-8	-4	-9	-2	43*	6
Cc1ccc(S(=O)(=O)N2CCC(=O)N(C(COCc3cccc(C(F)(F)F)c3)C(C)C)CC2)cc1 (stereo unspecified)	4	-1	-2	0	5	·
Cc1cc[n+](C2=C([O-])c3ccccc3C(=O)/C2=N\S(=O)(=O)c2cccs2)cc1C	1	-2	6	3	90*	90*
O=C(COC(=O)c1ccc2c(c1[N+](=O)[O-])C(=O)c1ccccc1C2=O)NC1CC1	-4	1	-18	-2	35	·
COc1ccc(C)cc1NC(=O)NNC(=O)C(C)Oc1ccc([N+](=O)[O-])cc1 (stereo unspecified)	2	2	2	-4	4	·
CCCN(CC(=O)Nc1ccccc1C)C(=O)CCl	1	0	-1	2	81*	92*	GSTO1 ABPP inh=4
COc1ccc(-c2ccc3c(c2)O/C(=C\c2ccsc2)C3=O)cn1	1	·	14	·	·	·
Oc1c(N=Nc2ccc(F)cc2)ccc2ccccc12	5	-15	-6	-16	9	·
Cc1ccc(S(=O)(=O)N(C)C[C@@H]2Oc3ccc(NC(=O)CCC(F)(F)F)cc3CC(=O)N([C@@H](C)CO)C[C@@H]2C)cc1	-1	·	3	·	·	·
C[C@]12C=CC(=O)C=C1CC[C@@H]1C2=CC[C@]2(C)[C@@H](C(=O)CN3CCN(c4cc(N5CCCC5)nc(N5CCCC5)n4)CC3)CC[C@@H]12	8	-3	-11	-5	51*	45*
CN(Cc1c(O)ccc2c1oc(=O)c1ccccc12)C1CCCCC1	8	7	0	-1	46*	42*
O=C(CCl)N(c1ccccc1)c1c[nH]c2ccccc12	0	2	3	5	70*	78*	GSTO1 ABPP inh=34
CCC(=O)Nc1ccc(S(=O)(=O)Nc2cc(C)on2)cc1	3	5	-3	-2	7	·
COc1ccccc1/C=C1\SC(=O)N(CCC(=O)NNC(=O)c2ccccc2Cl)C1=O	4	2	0	-8	51*	4
COc1cc(OC)c(NS(=O)(=O)c2cc(C(=O)OC(C)C(=O)NC3CC3)c(Cl)cc2Cl)cc1Cl (stereo unspecified)	2	11	-2	0	46*	66*
CC(=O)N(Cc1ccc(F)cc1)c1cccc(C)c1C	-2	4	1	1	1	·
O=C1N=C(N2CCOCC2)S/C1=C/c1cc2c(cc1[N+](=O)[O-])OCO2	4	-1	-12	0	64*	48*
O=C(O)/C=C\C(=O)Nc1ccc(N2CCN(c3ccc(Cl)cc3)CC2)cc1	15	5	2	2	59*	8
O=C(O)CCCN1C(=O)/C(=C\c2ccccc2OCc2ccccc2)SC1=S	29*	18	-4	0	39*	48*
C=CCn1c(O)c(N=NC(=S)Nc2ccccc2C)c2cc(S(=O)(=O)N3CCOCC3)ccc21	9	6	0	2	42*	7
Cc1ccc(N(CC2CO2)S(=O)(=O)c2ccccc2[N+](=O)[O-])cc1 (stereo unspecified)	-1	7	4	-3	87*	97*	GSTO1 ABPP inh=25
Cc1ccc(C=C2C(Cl)=C(Cl)C(Cl)=C2Cl)cc1	41*	2	2	9	45*	15
CC1=NN(c2ccc(C(=O)O)cc2)C(=O)/C1=C\c1ccc(OC(=O)c2cccs2)cc1	5	3	5	8	55*	3
O=C(CSCc1cc(=O)n2nc(C3CC3)sc2n1)Nc1ccc(F)cc1	1	1	-2	-4	1	·
SMILES	pPAFAH inh	PME-1 inh	PAD4 FP inh	Fam108B inh	GSTO1 counter	GSTO1 confirm	others
O=c1cc(CCl)nc(Cc2c(Cl)cccc2Cl)[nH]1	-1	0	0	1	93*	97*	GSTO1 ABPP inh=82*
O=C(CCl)Nc1cccc2ncccc12	5	-1	-1	-2	69*	77*
CC(C)n1cc(CN2CCN(C)C(CCO)C2)c2ccccc21 (stereo unspecified)	6	-4	1	-1	-1	·
O=C(O)C1Cc2ccccc2CN1C(=O)CCl (stereo unspecified)	0	-10	-10	4	70*	98*	GSTO1 ABPP inh=82*
Cc1nn(C(C)(C)C)c(NC(=O)c2ccccc2)c1C#N	6	-2	0	-1	-2	·
COc1c(O)cc2oc(-c3ccc(O)cc3)cc(=O)c2c1O	8	0	-1	0	7	·
Cc1cc(Br)c(NC(=O)COC(=O)C2CCCCC2)c(Br)c1	7	·	-4	·	·	·
Cc1nn(-c2ccc(Cl)cc2)c2[nH]c(CCl)cc(=O)c12	0	-6	-1	-6	97*	98*	GSTO1 ABPP inh=72
Cc1ccccc1CSc1ccc(S(=O)(=O)N2CCCC2)cn1	11	·	-2	·	·	·
COc1cccc(Cn2c(N)c(C#N)c3nc4ccccc4nc32)c1OC	-14	-2	-12	-2	41*	-2
Oc1oc(-c2ccccc2)nc1C=Nc1ccccc1	3	7	-2	1	6	·
COc1ccc(C(C(=O)NC2CCCCC2)N(C(=O)CCl)c2cccc(Cl)c2)cc1 (stereo unspecified)	7	1	4	-5	81*	90*	GSTO1 ABPP inh=83*
CC(=O)Nc1nc2cc3c(cc2s1)OCO3	3	1	2	1	-6	·
Cc1cccc(N=C2NC(=O)/C(=C/c3cccnc3)S2)c1C	12	3	-1	-3	-18	·
O=C(CCl)c1ccc2c(c1)CCN2C(=O)C1CCCCC1	-1	0	0	3	42*	64*
O=[N+]([O-])c1ccccc1S(=O)(=O)N(CC1CO1)c1ccccc1 (stereo unspecified)	-2	-1	-1	0	98*	100*	GSTO1 ABPP inh=56
Cc1nn(-c2ccccc2)c(Cl)c1/C=N/NC(=O)c1cccc(S(=O)(=O)N2CCCC2)c1	1	2	4	-6	0	·
CCOC(=O)c1cnc(-n2[nH]c(C)cc2=O)[nH]c1=O	2	-8	-2	-3	42*	4
Cc1nc(-n2nnc3ccccc32)c2c3c(sc2n1)CCCC3	12	1	-3	-1	127*	3
Cc1cc(Nc2cccc(C(=O)O)c2)n2ncnc2n1	0	-3	-2	2	86*	5
COc1ccc(-c2[nH]c(-c3ccc(C(=O)O)cc3)nc2-c2ccccc2)cc1	24	1	7	7	-26	·
